# PubChem BioAssay
# Active and inactive are the calls of the source. Unless noted, no stated cut-off is given here; in the data, active means nuclear beta-catenin stimulation mostly above about 4.2% (no sharp cut-off); inactive means mostly below about 10%.
# Tests used:
# [1] = Wnt pathway potentiators raising nuclear beta-catenin – imaging, WNT3A-conditioned medium, mouse C2C12, NPC library, primary screen (AID 1117326); conditions: stronger effect = higher value; further: reference of the scale not given here
# [2] = stimulators of insulin release from INS-1E, primary screen, cell-based, 5 mM glucose, NPC library (AID 1117329;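 active means compound raises insulin release from rat beta cells at 5 mM glucose, no numeric limit stated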; further: reference of the scale not given here); conditions: rat INS-1E insulin secretion, at 10 µM, stronger effect = higher value
# [3] = growth inhibition of GSK3B-pretreated HCT116 cells – cell-based, CellTiter-Glo, 0.2 to 20 µM (AID 1117336;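 active means compounds lowering colon cancer cell viability after pretreatment blocking the GSK3B kinase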); conditions: HCT116 viability after GSK3B inhibitor, at 20 µM, stronger effect = higher value
# [4] = inhibition of endothelial tube formation, primary screen, imaging, VEGF stimulated, CD31 staining, tube area, NPC library (AID 1117340;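 active means compound that reduces growth-factor-driven endothelial tube area in a mixed cell culture, no cutoff stated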); conditions: VEGF-stimulated ADSC/ECFC co-culture, at 10 µM, stronger effect = higher value
# [5] = GLP1 release stimulators, primary, NCI-H716, NPC library (AID 1117341;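 active means compound raises GLP1 secretion from the human gut endocrine cells, with no numeric limit stated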; further: reference of the scale not given here); conditions: NCI-H716 cells, at 10 µM, stronger effect = higher value
# [6] = HCT116 colon cancer cell growth inhibition, primary screen, CellTiter-Glo luminescence, NPC library (AID 1117342;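 active means compounds that lower survival of HCT116 colon cancer cells in the luminescence readout, no numeric limit stated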); conditions: at 20 µM (top of the series)
# [7] = reduced SW480 viability measured with CellTiter-Glo, NPC library, primary (AID 1117343;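 active means compounds that lower viability of the colon cancer cells in the luminescence readout, with no numeric limit stated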); conditions: CellTiter-Glo luminescence; at 20 µM (top of the series)
# [8] = NPC library primary testing for decreased DLD-1 cell viability via CellTiter-Glo (AID 1117346;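 active means compounds that lower survival of DLD-1 colon cancer cells in the luminescence readout, no cutoff given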); conditions: DLD-1 viability, CellTiter-Glo luminescence; at 20 µM (top of the series)
Compound,nuclear beta-catenin stimulation ([1]; at 10 µM),"nuclear beta-catenin stimulation ([1]; stimulation, at 2 µM)",insulin secretion stimulation [2],viability decrease [3],tube area decrease [4],GLP1 secretion stimulation [5],inhibition of viability [6],viability decrease (inhibition) [7],viability decrease (inhibition) [8]
Cc1cn([C@@H]2O[C@H](CO)[C@@H](O)[C@H]2F)c(=O)[nH]c1=O,-2.3% (inactive),-0.8%,0.3% (inactive),26.6% (inactive),-11.7% (inactive),-3% (inactive),4.6% (inactive),3.1% (inactive),6.8% (inactive)
Cc1cccc(C)c1NC(=O)CN(CC(=O)O)CC(=O)O,0.4% (inactive),0.2%,-2.1% (inactive),-0.05% (inactive),-22.7% (inactive),1.6% (inactive),2.2% (inactive),43.5% (inactive),8.9% (inactive)
COc1ccc2nc(SCc3ncc(C)c(OC)c3C)[nH]c2c1,1.9% (inactive),0.8%,3.1% (inactive),1% (inactive),24.8% (inactive),1.6% (inactive),26.8% (inactive),-12.2% (inactive),-6.1% (inactive)
O=C(O)Cc1ccc(CCNS(=O)(=O)c2ccc(Cl)cc2)cc1,0% (inactive),0.1%,0.2% (inactive),-5.1% (inactive),3.3% (inactive),-2.9% (inactive),-4% (inactive),1.5% (inactive),-6.1% (inactive)
CCCCCCCC/C=C\CCCCCCCCN,-3.5% (inactive),2.6%,-0.6% (inactive),18.7% (inactive),90% (active),24.7% (active),33.8% (inactive),147% (active),106% (active)
CC(C)(C)c1cc(C=O)cc(C(C)(C)C)c1O,2% (inactive),4.1%,1.1% (inactive),19.1% (inactive),10.5% (inactive),0.6% (inactive),4.5% (inactive),-22.1% (inactive),-10% (inactive)
CC[N+]1(CC)CCC(=C(c2ccccc2)c2ccccc2)C1C (stereo not given),-1.3% (inactive),-2.2%,1.7% (inactive),-4.6% (inactive),-9.4% (inactive),3.8% (inactive),22.7% (inactive),1.6% (inactive),34.6% (inactive)
CCCOc1ccc2c(c1)CC[C@@H]1[C@@H]2CC[C@]2(C)C(OC)CC[C@@H]12 (stereo not given in full),0.5% (inactive),0%,-0.1% (inactive),69.6% (active),-3.1% (inactive),-0.8% (inactive),56% (active),103% (active),40.8% (inactive)
COC(=O)c1cc(Cl)c(NC(C)=O)cc1OC,1.9% (inactive),0.7%,0.95% (inactive),-12.1% (inactive),-7.7% (inactive),1.2% (inactive),-1.4% (inactive),-23.1% (inactive),-11.9% (inactive)
Nc1cc(C(F)(F)F)ccc1S,0% (inactive),-0.9%,4.4% (inactive),2.3% (inactive),44.8% (active),20.5% (active),16.7% (inactive),-4.3% (inactive),20.8% (inactive)
Cc1ccc2ccc(Cl)cc2n1,-0.9% (inactive),-2.1%,1.25% (inactive),-1.7% (inactive),-2.2% (inactive),-2.9% (inactive),2.4% (inactive),1.2% (inactive),-3.7% (inactive)
O=C(OCc1ccccc1)c1ccc(O)cc1,4.1% (inactive),-0.1%,0.1% (inactive),-24.5% (inactive),-8.2% (inactive),0.1% (inactive),16.1% (inactive),12.9% (inactive),14.4% (inactive)
Nc1nc(N)c(-c2ccccc2)s1,0.4% (inactive),2.2%,-2% (inactive),-1.63% (inactive),16.7% (inactive),2.1% (inactive),10.2% (inactive),48.5% (inactive),2.53% (inactive)
CCC(=O)Oc1ccc2c(c1)CC[C@@H]1[C@@H]2CC[C@@]2(C)[C@H]1C[C@@H](OC(=O)CC)[C@@H]2OC(=O)CC,1.7% (inactive),1.2%,2.5% (inactive),-51.4% (inactive),28.9% (inactive),-6.9% (inactive),31.7% (inactive),67.4% (active),-2.6% (inactive)
CO[C@@]1(NC(=O)CSC[C@@H](N)C(=O)O)C(=O)N2C(C(=O)O)=C(CSc3nnnn3C)CS[C@@H]21,0.6% (inactive),-1.7%,2.6% (inactive),4.5% (inactive),-11.8% (inactive),-0.5% (inactive),-0.6% (inactive),-15.3% (inactive),3.1% (inactive)
